Only a sample is shown.
aSyn UTR act: Activators via SNCA 5'UTR binding, MLPCN; alpha-synuclein 5'UTR reporter, activators screen; 7.1% of 300,000 active; activity score, % (tested at 7.5 µM), hits read low; AID 1814, 2009; in the data active means activity score below about -60%
Large screens that a line does not name were inactive.

O=C(Nc1nc(-c2ccc(Cl)s2)cs1)c1cccs1	aSyn UTR act -276
Cc1ccc(C(=O)Nc2cccnc2)cc1Cl	aSyn UTR act -172.5
CCCn1c(NCc2cccc(OC)c2O)nc2ccccc21	aSyn UTR act -82
O=C(NC1CCCCC1)c1ccc(-c2cccc([N+](=O)[O-])c2)o1	aSyn UTR act -127
O=C(CSc1nc2ccc(Cl)cc2[nH]1)c1cccs1	aSyn UTR act -113
O=C(N/N=C/c1ccc([N+](=O)[O-])o1)c1cc(-c2cccc(Br)c2)nc2ccccc12	aSyn UTR act -83
Cc1nc2ccccc2c(=O)n1/N=C/c1ccccc1F	aSyn UTR act -101
Cc1ccc(NC(=S)NNC(=O)c2nn(C)cc2Cl)cc1	aSyn UTR act -90
N/C(=N\N=C\c1ccc(Br)o1)c1nonc1N	aSyn UTR act -115.7
CC(C)c1ccc2nc3sc(C(=O)N4CCc5ccccc5C4)c(N)c3cc2c1	aSyn UTR act -62
O=C(NCCN1C(=O)C2C3C=CC(C3)C2C1=O)Nc1ccc(Br)cc1 (stereo not given)	aSyn UTR act -144
COC(=O)c1ccc(NC(=O)c2ccc3c(c2)OCO3)cc1	aSyn UTR act -143.7
O=S(=O)(c1ccc(-c2nc3ccccc3s2)cc1)N1CCCC1	aSyn UTR act -118
Cc1ccc(N2CN=c3s/c(=C\c4ccccn4)c(=O)n3C2)cc1	aSyn UTR act -63
C=CCn1c(C)cc(C(=O)COC(=O)[C@@H](NC(=O)c2ccccc2Cl)C(C)C)c1C	aSyn UTR act -70
O=c1c2ccccc2nc2c3ccccc3c(NCc3ccco3)nn12	aSyn UTR act -82
O=C(Nc1ccc(Br)cn1)c1ccc(Br)s1	aSyn UTR act -198
Cn1nnnc1SCC(=O)Nc1ccc2c(c1)OCCO2	aSyn UTR act -85.7
Cc1cccc(NC(=S)N/N=C/c2c[nH]c3ccccc23)c1	aSyn UTR act -64.9
COc1ccc2cc(C(N)=O)c(=Nc3ccccc3)oc2c1	aSyn UTR act -89.7
Cn1c(NC(=S)Nc2ccccc2)nc2ccccc21	aSyn UTR act -99
COc1ccc(Cl)cc1NC(=O)c1cnc2n(c1=O)CCS2	aSyn UTR act -78.4
N#C/C(=C/c1ccc(N2CCCCC2)o1)C(=O)Nc1ccc(Cl)cc1	aSyn UTR act -152
C/C(=N\NC(=O)c1ccn(C)n1)c1ccc(NC(=O)c2cccc(F)c2)cc1	aSyn UTR act -86
Cc1nc(SCC(=O)c2ccc(Cl)s2)c2oc3ccccc3c2n1	aSyn UTR act -93.9
COc1ccc(NC(=S)Nc2cccc3cnccc23)cc1	aSyn UTR act -72.5
Cc1cccc(-n2nnc(C(=O)N3CCc4ccccc4C3)c2N)c1	aSyn UTR act -71
O=C(/C=C/c1ccccc1Cl)NCc1cccs1	aSyn UTR act -101
Cc1ccc(NC(=O)NCCCN2CCCC2=O)cc1Cl	aSyn UTR act -66
COC(=O)c1cc(-c2ccccc2)sc1N	aSyn UTR act -77
CCC(C)(C)c1ccc(Oc2cccc(C(=O)O)c2)cc1	aSyn UTR act -95
Fc1ccc(CSc2nnc3ccccn23)c(Cl)c1	aSyn UTR act -92
CCC(CC)c1nnc(NC(=O)c2ccc3c(c2)OCO3)s1	aSyn UTR act -169.1
CN(CC(=O)Nc1ccccc1Cl)C(=O)COC(=O)c1nc(Cl)c(Cl)c(Cl)c1Cl	aSyn UTR act -129
CC(C)C(OC(=O)c1ccccc1)c1nccc2ccccc12 (stereo not given)	aSyn UTR act -116
CCOc1nc(C)ccc1-c1noc(-c2cccnc2)n1	aSyn UTR act -85
Cc1ccnc(NC(=O)c2ccc([N+](=O)[O-])s2)c1	aSyn UTR act -238
O=C(CSc1nnc(-c2ccc(OC(F)F)cc2)o1)N1CCOCC1	aSyn UTR act -67
COc1ccc(/C=C/C(=O)c2ccc([N+](=O)[O-])o2)cc1	aSyn UTR act -61.7
O=C(/C=C/Nc1ccc(F)c(Cl)c1)c1ccco1	aSyn UTR act -147.8
CC(C)(C)c1cc(C(=O)NCc2cc(F)cc3c2OCOC3)n(Cc2ccccc2)n1	aSyn UTR act -109.1
O=C1C(C=NCc2ccco2)=C(O)c2ccccc21	aSyn UTR act -141
O=C(CN1CCOCC1)N/N=C/C(Br)=C\c1ccccc1	aSyn UTR act -76
COc1cccc(NS(=O)(=O)NC(=O)c2c[nH]c3ccccc23)c1	aSyn UTR act -63
O=C(CCc1ccccc1)Nc1nc2c(F)cc(F)cc2s1	aSyn UTR act -99.0
CCCCOC(=O)Nc1cccc(C(=O)OCC)c1	aSyn UTR act -68
CCc1cccc2c1Sc1ccccc1CC2N1CCNCC1 (stereo not given)	none
O=C(Nc1ccc(NC(=O)c2ccco2)cc1)c1ccco1	aSyn UTR act -109
O=C(c1cc(-c2ccccc2O)on1)N1CCCCCC1	aSyn UTR act -140
O=C(Nc1ccc([N+](=O)[O-])cc1)Nc1nc(-c2ccc(Cl)s2)cs1	none
CCC(C)Nc1nc(N)c([N+](=O)[O-])c(NC2CCCCC2)n1 (stereo not given)	none
O=C1N/C(=N\N=C\c2cccnc2)SC1Cc1ccc(SC(F)F)cc1 (stereo not given)	none
Clc1ccsc1-c1csc(-c2cccnc2)n1	aSyn UTR act -85
CCN(CC)c1ccc2cc(NC(=O)CCC(=O)O)c(=O)oc2c1	none
Cc1cccc2c1cnn2C(=O)Nc1ccccc1Br	aSyn UTR act -125
COC(=O)c1sccc1NC(=O)c1ccc2c(c1)OCO2	aSyn UTR act -91.4
COc1ccc(OC)c(NC(=O)c2nc(S(=O)(=O)Cc3ccccc3)ncc2Cl)c1	none
O=c1oc2ccccc2cc1-c1ccccc1	aSyn UTR act -118
Cc1nn(-c2cc(C)c3ccccc3n2)c2c1CCC2	aSyn UTR act -90
CCOc1ccc(/C=C/C(=O)C(C(N)=O)=C2SCCS2)cc1	aSyn UTR act -161.5
Cc1nc2c(-c3ccc(F)cc3)cnn2c(N)c1-c1ccc(F)cc1	aSyn UTR act -150
Oc1ccccc1CNc1cnc2ccccc2c1	aSyn UTR act -259.7
Cn1c(=O)n(C)c2cc(S(=O)(=O)Nc3cc(Cl)ccc3O)ccc21	aSyn UTR act -72
CC1(C)CC(NC(=O)COc2ccccc2Cl)CC(C)(C)N1	aSyn UTR act -66
COc1ccc(C(=O)Nc2nc3ccccc3[nH]2)cc1OC	aSyn UTR act -147.1
Cc1ccccc1C(=O)NC(=S)Nc1ncccn1	aSyn UTR act -66
Cc1cc2cc(NC(=O)c3ccco3)ccc2[nH]1	aSyn UTR act -141
CCOC(=O)c1ccc(NS(=O)C23CC4CC(CC(C4)C2)C3)cc1 (stereo not given)	aSyn UTR act -109.9
COc1ccccc1Nc1ncnc2c1c(C)c(C)n2CCO	aSyn UTR act -103
CCNc1nc(Oc2ccc(C#N)cc2)cc(C(F)(F)F)n1	none
Cc1ccc2nc(NC(=O)Cc3cccs3)sc2c1	aSyn UTR act -165.9
CC(C)OC(=O)CSc1nc2cc3c(cc2cc1C#N)OCO3	aSyn UTR act -149
CCOc1ccc(-c2n[nH]c(C(=O)NN)c2C)cc1	aSyn UTR act -72.8
O=c1oc2ccccc2cc1-c1csc(NN=C2CCCCC2)n1	aSyn UTR act -122
Cc1nn2cc(-c3ccc(Cl)cc3)cnc2c1Cl	aSyn UTR act -144.4
COC(=O)c1ccnc(SCC(=O)c2ccccc2)c1	aSyn UTR act -117
